Records with an inconclusive call do not appear. Where a call stands in place of a potency, no number is given. Active and inactive are the calls of the source. Unless noted, calls come from the whole dose curve; as a rule, active = well fitted curve in the direction sought with a large enough effect; inconclusive = small, poorly fitted or top-dose-only effect, or another doubt; inactive = no such curve, though single readings can be large; an effect the other way counts as inactive or inconclusive. Peptide text beside a SMILES is read from it.
Biological target: Arylsulfatase A (Homo sapiens) (UniProt P15289)
Assay: qHTS screen for enhancers of Arylsulfatase A (ASA1): LOPAC Validation Assay (AID 720538); note: potency is the fitted concentration of half-maximal effect
Details: ASA enzyme activity, LOPAC qHTS enhancer assay; series mostly up to 57.5 µM
How it was run: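 Read-out: fluorescence at Ex=525/Em=598 nm after 1N NaOH final stop. Patient fibroblasts carrying ASA-I179S had 48h compound exposure, then 14h room-temperature pNCS hydrolysis (0.5mM final) in lysis buffer. Signal increase = enhanced activity.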

Sequence of Arylsulfatase A (Homo sapiens) (P15289 whole entry, looked up): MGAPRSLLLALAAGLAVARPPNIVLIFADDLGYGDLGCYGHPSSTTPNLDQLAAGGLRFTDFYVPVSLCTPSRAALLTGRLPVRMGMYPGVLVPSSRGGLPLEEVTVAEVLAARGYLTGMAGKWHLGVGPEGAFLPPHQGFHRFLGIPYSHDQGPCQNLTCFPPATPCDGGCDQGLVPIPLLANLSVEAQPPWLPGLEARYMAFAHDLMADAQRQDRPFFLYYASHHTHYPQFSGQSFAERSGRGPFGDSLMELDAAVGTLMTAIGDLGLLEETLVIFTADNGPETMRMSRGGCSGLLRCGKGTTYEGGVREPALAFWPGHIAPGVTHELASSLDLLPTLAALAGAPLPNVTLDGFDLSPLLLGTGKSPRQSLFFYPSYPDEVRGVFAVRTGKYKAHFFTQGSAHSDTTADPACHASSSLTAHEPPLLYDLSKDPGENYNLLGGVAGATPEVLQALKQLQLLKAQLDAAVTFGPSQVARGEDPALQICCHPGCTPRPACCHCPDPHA

SMILES | Potency
CC(C)c1ccc2c(c1)c(SC(C)(C)C)c(CC(C)(C)C(=O)O)n2Cc1ccc(Cl)cc1 | inactive
CC(=O)N1CCN(c2ccc(OC[C@H]3CO[C@](Cn4ccnc4)(c4ccc(Cl)cc4Cl)O3)cc2)CC1 | inactive
CCOC(=O)C(C)Oc1cccc2c(=O)n(CC(=O)Nc3ccc4c(c3)OCCO4)ccc12 (stereo not drawn) | inactive
Oc1ccc(-c2nc(-c3ccc(F)cc3)c(-c3ccncc3)[nH]2)cc1 | inactive
O=c1c(O)c(-c2ccc(O)cc2O)oc2cc(O)cc(O)c12 | inactive
C[C@@H](N)C1CCC(C(=O)Nc2ccncc2)CC1 (stereo partly drawn) | inactive
O=Nc1c(-c2c(O)[nH]c3cc(Br)ccc23)[nH]c2ccccc12 | 21.3 µM (active)
Cc1cccc(C#Cc2ccccc2)n1 | inactive

Tested on: not listed separately
Assay: qHTS for compounds that reverse cellular toxicity of Amyloid beta (A-beta) peptide in yeast: LOPAC Validation Assay (AID 720559)
Details: yeast expressing A-beta; series mostly up to 46.1 µM
How it was run: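 OD600 growth readout after 48 hr at 30 C; A-beta-toxic yeast plus pinned compounds in medium. Normalization: DMSO = negative, equimolar FeCl3 + clioquinol = positive.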

SMILES | outcome
CNC[C@H](O)c1ccc(O)c(O)c1 | inactive
CC(C)c1ccc2c(c1)c(SC(C)(C)C)c(CC(C)(C)C(=O)O)n2Cc1ccc(Cl)cc1 | inactive
Cc1cc(O)c2c(c1)C(=O)c1cc(O)cc(O)c1C2=O | inactive
CCOC(=O)C(C)Oc1cccc2c(=O)n(CC(=O)Nc3ccc4c(c3)OCCO4)ccc12 (stereo not drawn) | inactive
Oc1ccc(-c2nc(-c3ccc(F)cc3)c(-c3ccncc3)[nH]2)cc1 | inactive
CC1(C)NC(=O)N(c2ccc([N+](=O)[O-])c(C(F)(F)F)c2)C1=O | inactive
O=c1c(O)c(-c2ccc(O)cc2O)oc2cc(O)cc(O)c12 | inactive
C[C@@H](N)C1CCC(C(=O)Nc2ccncc2)CC1 (stereo partly drawn) | inactive
O=Nc1c(-c2c(O)[nH]c3cc(Br)ccc23)[nH]c2ccccc12 | inactive
Cc1cccc(C#Cc2ccccc2)n1 | inactive

Tested on: not listed separately
Assay: qHTS for Activators of Parkin Expression: LOPAC Validation Assay (NLuc Reporter) (AID 720572)
Details: Parkin promoter NanoLuc reporter cells, luminescence, percent of positive control, DMSO as zero; series mostly up to 46.1 µM
How it was run: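 Compound effects on Parkin promoter activity were measured as NanoLuc luminescence after 24 h at 37 C. The neuronal reporter line also carried FLuc, which was read first. LOPAC compounds were tested at 7 concentrations, with normalization to DMSO (0%) and positive control (100%).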

SMILES | outcome
CNC[C@H](O)c1ccc(O)c(O)c1 | inactive
Cc1cc(O)c2c(c1)C(=O)c1cc(O)cc(O)c1C2=O | inactive
CC(=O)N1CCN(c2ccc(OC[C@H]3CO[C@](Cn4ccnc4)(c4ccc(Cl)cc4Cl)O3)cc2)CC1 | inactive
CCOC(=O)C(C)Oc1cccc2c(=O)n(CC(=O)Nc3ccc4c(c3)OCCO4)ccc12 (stereo not drawn) | inactive
CC1(C)NC(=O)N(c2ccc([N+](=O)[O-])c(C(F)(F)F)c2)C1=O | inactive
O=c1c(O)c(-c2ccc(O)cc2O)oc2cc(O)cc(O)c12 | inactive
C[C@@H](N)C1CCC(C(=O)Nc2ccncc2)CC1 (stereo partly drawn) | inactive
O=Nc1c(-c2c(O)[nH]c3cc(Br)ccc23)[nH]c2ccccc12 | inactive
Cc1cccc(C#Cc2ccccc2)n1 | inactive

Tested on: not listed separately
Assay: qHTS for Activators of Parkin Expression: LOPAC Validation Assay (FLuc Reporter) (AID 720573; note: potency is the fitted concentration of half-maximal effect)
Details: Cell line, PRKN promoter firefly luciferase reporter; series mostly up to 46.1 µM
How it was run: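 FLuc luminescence read-out from a neuronal line expressing a Parkin-promoter-driven coincidence reporter. Cells treated 24 h at 37 C, 5% CO2 with compounds at 7 concentrations; signal increase normalized to DMSO and positive control.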

SMILES | Potency
CNC[C@H](O)c1ccc(O)c(O)c1 | inactive
CC(C)c1ccc2c(c1)c(SC(C)(C)C)c(CC(C)(C)C(=O)O)n2Cc1ccc(Cl)cc1 | inactive
Cc1cc(O)c2c(c1)C(=O)c1cc(O)cc(O)c1C2=O | inactive
CC(=O)N1CCN(c2ccc(OC[C@H]3CO[C@](Cn4ccnc4)(c4ccc(Cl)cc4Cl)O3)cc2)CC1 | inactive
CCOC(=O)C(C)Oc1cccc2c(=O)n(CC(=O)Nc3ccc4c(c3)OCCO4)ccc12 (stereo not drawn) | inactive
Oc1ccc(-c2nc(-c3ccc(F)cc3)c(-c3ccncc3)[nH]2)cc1 | inactive
CC1(C)NC(=O)N(c2ccc([N+](=O)[O-])c(C(F)(F)F)c2)C1=O | inactive
O=c1c(O)c(-c2ccc(O)cc2O)oc2cc(O)cc(O)c12 | inactive
C[C@@H](N)C1CCC(C(=O)Nc2ccncc2)CC1 (stereo partly drawn) | inactive
O=Nc1c(-c2c(O)[nH]c3cc(Br)ccc23)[nH]c2ccccc12 | 2.59 µM (active)
Cc1cccc(C#Cc2ccccc2)n1 | 2.91 µM (active)

Tested on: not listed separately
Assay: qHTS assay for small molecule agonists of the antioxidant response element (ARE) signaling pathway measured by Nrf2-dependant transcriptional activity (AID 720636; active = well fitted curve in the direction sought with a large enough effect in the repeat runs; an effect the other way counts as inactive or inconclusive;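 note: HepG2 cells with an ARE-driven luciferase reporter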)
Details: ARE-luc HepG2, Nrf2 luciferase reporter, 16 h; series mostly up to 92.4 µM
How it was run: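 We exposed ARE-luc HepG2 cells, seeded in assay medium with 1% dialyzed FBS and allowed 6 hr to adhere, to test compounds overnight (16 hr, 37 C) before measuring luciferase with ONE-Glo.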

SMILES | Potency
Nc1nc(Cl)nc2c1ncn2[C@H]1C[C@H](O)[C@@H](CO)O1 | inactive
Nc1ccc(S(N)(=O)=O)cc1 | inactive
CNC[C@H](O)c1ccc(O)c(O)c1 | inactive
CC(=O)Nc1ccc(O)cc1 | inactive
COC(=O)[C@H](Cc1ccccc1)NC(=O)[C@@H](N)CC(=O)O (H-Asp-Phe-OMe) | inactive
CC(=O)N1CCN(c2ccc(OC[C@H]3CO[C@](Cn4ccnc4)(c4ccc(Cl)cc4Cl)O3)cc2)CC1 | inactive
CS(=O)(=O)OCCCCOS(C)(=O)=O | inactive
Cc1ccc(C)c(OCCCC(C)(C)C(=O)O)c1 | inactive
CCc1nc(N)nc(N)c1-c1ccc(Cl)cc1 | inactive
NS(=O)(=O)c1cc(C(=O)O)c(NCc2ccco2)cc1Cl | inactive
CCCc1cc(=O)[nH]c(=S)[nH]1 | inactive
CC1(C)NC(=O)N(c2ccc([N+](=O)[O-])c(C(F)(F)F)c2)C1=O | inactive
O=c1c(O)c(-c2ccc(O)cc2O)oc2cc(O)cc(O)c12 | inactive
CCCCC(CC)COC(=O)C(C#N)=C(c1ccccc1)c1ccccc1 (stereo not drawn) | inactive
COc1cc(OC)c(C(=O)CCCN2CCCC2)c(OC)c1 | inactive

Tested on: not listed separately
Assay: qHTS assay for small molecule antagonists of the retinoid-related orphan receptor gamma (ROR-gamma) signaling pathway - cell viability counter screen (AID 720652; active = well fitted curve in the direction sought with a large enough effect in the repeat runs; an effect the other way counts as inactive or inconclusive;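 note: CHO reporter cells with doxycycline-induced ROR-gamma expression; compound exposure lasted 16 hr before ATP read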)
Details: RORgamma reporter cell line viability counter screen; series mostly up to 92.2 µM
How it was run: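 CHO RORE-LUC/TET-ROR line, 1,000 cells/well, 37 C 5% CO2 5 hr; cpd or DMSO + doxycycline induction, 16 hr. CellTiter-Glo, 30 min RT, luminescence = ATP content.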

SMILES | outcome
Nc1ccc(S(N)(=O)=O)cc1 | inactive
CC(=O)Nc1ccc(O)cc1 | inactive
Cc1cc(O)c2c(c1)C(=O)c1cc(O)cc(O)c1C2=O | inactive
COC(=O)[C@H](Cc1ccccc1)NC(=O)[C@@H](N)CC(=O)O (H-Asp-Phe-OMe) | inactive
CS(=O)(=O)OCCCCOS(C)(=O)=O | inactive
Cc1ccc(C)c(OCCCC(C)(C)C(=O)O)c1 | inactive
CCc1nc(N)nc(N)c1-c1ccc(Cl)cc1 | inactive
NS(=O)(=O)c1cc(C(=O)O)c(NCc2ccco2)cc1Cl | inactive
CCCc1cc(=O)[nH]c(=S)[nH]1 | inactive
c1ccc2[nH]c(-c3cscn3)nc2c1 | inactive

Reference: PubChem BioAssay (NCATS)
